Screening data as filed in PubChem.
The list is not random: actives were taken first. Their share in the collection is about 19%.
DT40 TDP1 CPT: growth inhibition of DT40 Tdp1-/-;hTDP1 cells with camptothecin (screen for TDP1 inhibitors). AID 686979. chicken DT40 Tdp1-/-;hTDP1 cells + 20 nM CPT, ATP luminescence, 48 h. hit rate 12% among 420,000. Potency, µM (top dose mostly 46.2 µM), without a hit: at the top dose activity change, negative = growth inhibition, actives largely listed as inhibitors; further: potency means the concentration at half of the fitted maximal effect; nearly all actives have a fitted effect of over 55% in size
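Chicken DT40 Tdp1-/- cells stably complemented with human TDP1 were seeded at 400 cells/well in medium containing 20 nM camptothecin, exposed to pin-transferred compounds, and grown at 37 °C for at least 48 hr. Viability was read as ATP luminescence.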
TDP1 cell noCPT: qHTS for Inhibitors of human tyrosyl-DNA phosphodiesterase 1 (TDP1): qHTS in cells in absence of CPT | DT40 Tdp1-/- hTDP1 cells, no CPT, ATP luminescence, 48 h | Potency, µM (titrated, usually from 46.2 µM), inactives show at the highest dose activity change, negative = growth inhibition, usual class: inhibitors | hit rate 15% among 420,000 | AID 686978, 2013; further: potency means the concentration at half of the fitted maximal effect; nearly all actives have a fitted effect of over 55% in size
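Seeded 400 DT40-hTDP1 cells/well (vehicle DMSO, no 20 nM CPT); pinned compounds; ≥48 hr at 37 °C; CellTiter-Glo luminescence as viability measure.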
IL-1B inflam inh: inhibitors of inflammasome signaling (IL-1 beta secretion); THP-1 LPS/ATP IL-1B secretion, AlphaLISA, 16 h; active compounds read low; activity change, % at 57.5 µM; hit rate 4.7% among 360,000; in the data active means activity change below about -50%; inconclusive means mostly about -30% to -49%
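Secreted IL-1B measured by AlphaLISA bead assay after 16 h compound exposure of THP-1 cells; compounds (final up to 57.5 uM) added 1 h before LPS (250 ng/mL) and ATP (1.25 mM) stimulation; lower signal means less secretion.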
HT1080 IDH1KD tx: toxicity to HT-1080 IDH1 knockdown cells (counter line); hit rate 2% among 360,000; HT-1080 IDH1 knockdown viability, ATP luminescence, 48 h; Potency, µM (series often up to 46.1 µM), without a hit: at the highest dose activity, negative = toxicity, actives largely listed as cytotoxic;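 further: potency means the concentration at half of the fitted maximal effect; 0% = DMSO wells and -100% = cell-free medium wells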
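Viability of IDH1-knockdown HT-1080 fibrosarcoma cells was assessed by CellTiter-Glo after 48 h at 37 °C with titrated compound; concentration-effect curves were classified by fit quality and response size.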
HT1080NT lethal: kills 2HG-producing HT-1080-NT fibrosarcoma cells; HT-1080-NT fibrosarcoma viability, CellTiter-Glo ATP luminescence, 48 h; Potency, µM (highest dose often 46.1 µM), for inactives: at the top dose activity, negative = less viability, usual class: cytotoxic; hit rate 1.6% among 360,000; AID 686970;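 further: NT is the 2HG producing partner of a matched IDH1 knockdown line; potency means the concentration at half of the fitted maximal effect; 0% = DMSO-treated cells and -100% = media-only wells without cells; nearly all actives have a fitted effect of over 55% in size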
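HT-1080-NT; 750 cells/well; 5% FBS RPMI; 48 h compound, 37 degrees C; CellTiter-Glo luminescence; curve fitting and curve-class assignment.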
Active calls of the source: *; ? = inconclusive; . = not tested or not shown; [ ] = another dose, or the depositor's remark. Unless noted, the call rests on the fitted dose curve; in most records, active means well fitted curve in the direction sought with a large enough effect; inconclusive means small, poorly fitted or top-dose-only effect, or another doubt; inactive means no such curve, though single readings can be large; an effect the other way counts as inactive or inconclusive. Unless noted, on the % scale 0 is the no-effect control and ±100 the full control effect.

SMILES	DT40 TDP1 CPT	TDP1 cell noCPT	IL-1B inflam inh	HT1080 IDH1KD tx	HT1080NT lethal
CCOC(=O)c1cc(-c2ccc(C)cc2)n(CC(=O)Nc2cc(C)ccc2C)c1C	20.6µM*	14.6µM*	.	.	.
Cc1ccnc(NC(=O)c2cccc(S(=O)(=O)N3CCN(c4ccccc4)CC3)c2)c1	0.1%	?	-13.4	-19.6%	-14.9%
CC(=O)Nc1ccccc1-c1nc2ccccc2n(Cc2cccc(Br)c2)c1=O	-3.8%	?	.	.	.
Cc1cc2nc(-c3ccc(OCc4ccccc4)cc3)cc(C(F)(F)F)n2n1	-25.8%	-29.3%	.	.	.
CC1=CCC2COC(c3ccc[n+](Cc4ccccc4)c3)C1C2 (stereo not given)	3.66µM*	2.91µM*	-6.6	-25.5%	-27.4%
O=C(NCc1ccc(F)cc1)C(=O)NCC1OCCCN1S(=O)(=O)c1cccs1 (stereo not given)	-11.5%	-2.7%	-8.6	1.0%	-0.5%
CCN(CC)S(=O)(=O)c1ccc(C)c(C)c1	-0.9%	-12.4%	6.0	16.0%	6.2%
O=C(c1cccs1)N1CCc2c([nH]c3ccccc23)C1c1ccccn1 (stereo not given)	-17.0%	7.9%	?	-9.5%	-1.2%
CCc1ccc(CNC(=O)c2ccc(-c3nc(CS(=O)(=O)c4ccccc4)c(C)o3)cc2)cc1	14.6µM*	?	.	.	.
CC1(Cc2ccccc2OC(F)(F)F)C(=O)Nc2ccc(OC(F)(F)F)cc21 (stereo not given)	20.6µM*	20.6µM*	?	20.6µM*	?
O=C(c1ccc(CS(=O)Cc2ccc(Cl)cc2)o1)N1CCN(c2ccccc2)CC1 (stereo not given)	-14.8%	-22.1%	-24.5	-8.0%	-11.1%
CCOC(=O)N1CCc2c(sc3c2C(=O)NC(c2ccccc2)N3)C1 (stereo not given)	6.51µM*	3.26µM*	0.0	14.6µM*	?
CC(C)OC(=O)NCCOC(=O)Nc1ccccc1Cl	10.0%	-1.4%	30.9	15.5%	6.5%
O=C(Cn1nc([N+](=O)[O-])nc1Br)NC(c1ccccc1)c1ccccc1	20.6µM*	16.4µM*	?	2.6%	5.0%
CCS(=O)(=O)N1CCCC(C(=O)c2ccc(OC)cc2C)C1 (stereo not given)	4.3%	2.7%	39.5	4.6%	4.5%
CCCCNC(=S)N(C)/N=C/c1ccc(OCc2ccc(C(=O)OC)cc2)c(OC)c1	?	14.6µM*	-2.1	19.5%	12.8%
COc1cc(-c2ccno2)ccc1S(=O)(=O)N1CCN(c2ccc(F)cc2)CC1	?	7.31µM*	.	.	.
Cc1cc2oc3c(c(=O)c2cc1C)C(c1cccc(Br)c1)N(Cc1ccco1)C3=O (stereo not given)	?	?	-1.6	?	?
Cc1ccc(OCCN2CCC2(C)C(=O)Nc2ccc3c(c2)OCCO3)cc1 (stereo not given)	-97.8%	18.4µM*	-109.5*	-20.5%	-14.9%
CCC(=O)N1CCc2cc(S(=O)(=O)CCC(=O)Nc3ccc(OC)cc3)ccc21	-9.2%	-3.5%	-9.2	-1.3%	0.2%
Cc1nn(-c2ccccc2)c(N2CCCC2)c1/C=N/NC(=O)c1cc(-c2ccccc2)nc2ccccc12	?	?	-20.6	1.2%	-0.8%
CCc1ccc(N(CC(=O)NC(C)C)C(=O)CCC(=O)Nc2nccs2)cc1	-2.7%	-8.4%	?	3.1%	-1.1%
CC(C)C(NC(=O)c1ccccc1F)C(=O)NCc1ccccc1 (stereo not given)	?	?	23.7	12.8%	11.3%
COc1ccccc1CNc1ccnc(-c2cccc(NS(C)(=O)=O)c2)n1	?	-16.8%	.	.	.
COc1ccccc1Cc1c(-c2ccccc2)nc2c(C)cc(Br)cn12	16.4µM*	16.4µM*	11.4	?	?
